What was measured:
[1] = biological target: T1, Serine/threonine-protein kinase 17A (Homo sapiens) (UniProt Q9UEE5); conditions: at 10 µM
T1 sequence (whole entry): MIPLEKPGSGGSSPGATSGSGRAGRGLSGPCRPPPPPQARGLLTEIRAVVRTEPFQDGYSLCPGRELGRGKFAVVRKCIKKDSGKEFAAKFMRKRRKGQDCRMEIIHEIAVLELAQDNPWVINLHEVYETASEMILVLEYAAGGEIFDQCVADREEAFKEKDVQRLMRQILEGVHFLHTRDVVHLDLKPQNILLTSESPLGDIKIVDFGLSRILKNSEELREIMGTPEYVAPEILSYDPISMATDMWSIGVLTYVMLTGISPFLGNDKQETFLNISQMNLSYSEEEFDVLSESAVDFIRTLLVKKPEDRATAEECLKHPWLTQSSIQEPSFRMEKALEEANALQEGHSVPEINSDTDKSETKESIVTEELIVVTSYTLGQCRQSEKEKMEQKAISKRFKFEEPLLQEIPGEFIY

[2] = biological target: T2, Dual specificity tyrosine-phosphorylation-regulated kinase 2 (Homo sapiens) (UniProt Q92630); conditions: at 1 µM
T2 sequence (whole entry): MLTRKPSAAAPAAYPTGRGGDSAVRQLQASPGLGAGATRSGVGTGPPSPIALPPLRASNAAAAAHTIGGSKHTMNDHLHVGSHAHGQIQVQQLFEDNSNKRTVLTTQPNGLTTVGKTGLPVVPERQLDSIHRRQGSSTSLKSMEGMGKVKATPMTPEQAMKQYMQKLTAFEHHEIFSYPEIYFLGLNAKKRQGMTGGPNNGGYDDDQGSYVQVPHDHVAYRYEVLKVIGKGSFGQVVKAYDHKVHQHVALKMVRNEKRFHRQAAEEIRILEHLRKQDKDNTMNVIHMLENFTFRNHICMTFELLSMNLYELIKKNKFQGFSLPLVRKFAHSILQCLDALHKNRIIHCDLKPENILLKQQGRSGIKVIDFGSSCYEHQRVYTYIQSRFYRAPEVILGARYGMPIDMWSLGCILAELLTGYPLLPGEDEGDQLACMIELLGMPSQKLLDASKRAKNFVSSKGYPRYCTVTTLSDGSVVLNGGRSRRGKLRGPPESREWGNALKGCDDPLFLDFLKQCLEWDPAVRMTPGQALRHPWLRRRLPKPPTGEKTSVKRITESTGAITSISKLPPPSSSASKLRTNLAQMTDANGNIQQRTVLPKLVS

[3] = biological target: T2, Dual specificity tyrosine-phosphorylation-regulated kinase 2 (Homo sapiens); conditions: at 10 µM
[4] = biological target: T3, Ephrin type-A receptor 1 (Homo sapiens) (UniProt P21709); conditions: at 1 µM
T3 sequence (whole entry): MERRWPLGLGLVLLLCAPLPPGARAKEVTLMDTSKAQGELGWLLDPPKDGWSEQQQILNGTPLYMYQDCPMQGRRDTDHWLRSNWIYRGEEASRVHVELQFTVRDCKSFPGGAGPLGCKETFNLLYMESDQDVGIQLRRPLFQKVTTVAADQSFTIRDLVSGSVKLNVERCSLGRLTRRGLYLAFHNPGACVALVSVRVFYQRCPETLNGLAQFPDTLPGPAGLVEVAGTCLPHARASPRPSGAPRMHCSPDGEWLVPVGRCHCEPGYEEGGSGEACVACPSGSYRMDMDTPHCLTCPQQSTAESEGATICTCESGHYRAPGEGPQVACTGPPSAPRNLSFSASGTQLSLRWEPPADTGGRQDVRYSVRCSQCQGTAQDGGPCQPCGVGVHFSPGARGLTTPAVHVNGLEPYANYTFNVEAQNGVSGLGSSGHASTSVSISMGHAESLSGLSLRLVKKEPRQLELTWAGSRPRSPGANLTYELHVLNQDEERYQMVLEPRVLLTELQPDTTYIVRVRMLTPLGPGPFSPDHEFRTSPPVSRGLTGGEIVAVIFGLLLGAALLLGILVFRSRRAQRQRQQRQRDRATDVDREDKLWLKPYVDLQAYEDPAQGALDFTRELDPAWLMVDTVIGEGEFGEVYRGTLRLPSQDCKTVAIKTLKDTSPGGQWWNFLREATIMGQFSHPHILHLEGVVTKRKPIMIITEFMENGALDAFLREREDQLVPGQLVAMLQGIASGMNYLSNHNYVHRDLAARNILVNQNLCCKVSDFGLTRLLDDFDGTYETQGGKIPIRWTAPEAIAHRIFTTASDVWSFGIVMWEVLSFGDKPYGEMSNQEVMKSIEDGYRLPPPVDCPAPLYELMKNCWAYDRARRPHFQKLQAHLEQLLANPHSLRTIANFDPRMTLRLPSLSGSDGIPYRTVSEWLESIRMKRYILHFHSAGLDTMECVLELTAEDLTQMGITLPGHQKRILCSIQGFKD

[5] = biological target: T3, Ephrin type-A receptor 1 (Homo sapiens); conditions: at 10 µM
[6] = biological target: Ephrin type-A receptor 2 (Homo sapiens) (UniProt P29317); conditions: at 1 µM
[7] = biological target: Ephrin type-A receptor 2 (Homo sapiens) (UniProt P29317); conditions: at 10 µM
[8] = biological target: T4, Ephrin type-A receptor 3 (Homo sapiens) (UniProt P29320); conditions: at 1 µM
T4 sequence (whole entry): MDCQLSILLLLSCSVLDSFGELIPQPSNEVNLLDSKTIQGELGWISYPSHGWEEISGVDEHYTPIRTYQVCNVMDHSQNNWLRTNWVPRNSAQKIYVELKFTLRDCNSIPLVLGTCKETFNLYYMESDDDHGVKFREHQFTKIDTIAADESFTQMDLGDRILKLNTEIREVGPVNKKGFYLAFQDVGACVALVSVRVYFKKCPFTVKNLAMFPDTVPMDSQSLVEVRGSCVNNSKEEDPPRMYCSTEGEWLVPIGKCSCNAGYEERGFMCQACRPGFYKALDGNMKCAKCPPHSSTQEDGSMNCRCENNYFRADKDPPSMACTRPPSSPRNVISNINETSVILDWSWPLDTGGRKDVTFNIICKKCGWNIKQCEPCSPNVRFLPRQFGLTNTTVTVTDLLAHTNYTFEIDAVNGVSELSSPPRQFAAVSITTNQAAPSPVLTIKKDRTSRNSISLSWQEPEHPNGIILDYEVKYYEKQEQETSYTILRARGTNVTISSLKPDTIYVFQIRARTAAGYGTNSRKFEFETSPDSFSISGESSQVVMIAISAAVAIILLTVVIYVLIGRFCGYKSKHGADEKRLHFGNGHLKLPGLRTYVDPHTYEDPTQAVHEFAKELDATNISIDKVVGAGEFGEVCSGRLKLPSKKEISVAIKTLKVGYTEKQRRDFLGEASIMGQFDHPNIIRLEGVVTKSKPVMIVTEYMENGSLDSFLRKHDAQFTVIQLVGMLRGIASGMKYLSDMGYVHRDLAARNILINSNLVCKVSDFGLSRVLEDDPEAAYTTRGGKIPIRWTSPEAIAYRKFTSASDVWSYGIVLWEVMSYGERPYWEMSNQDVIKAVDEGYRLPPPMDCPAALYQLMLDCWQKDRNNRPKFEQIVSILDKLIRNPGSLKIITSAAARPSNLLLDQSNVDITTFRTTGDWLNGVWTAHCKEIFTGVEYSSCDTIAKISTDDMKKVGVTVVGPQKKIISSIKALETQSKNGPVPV

[9] = biological target: T4, Ephrin type-A receptor 3 (Homo sapiens); conditions: at 10 µM
[10] = biological target: Ephrin type-A receptor 4 (Homo sapiens) (UniProt P54764); conditions: at 1 µM
[11] = biological target: Ephrin type-A receptor 4 (Homo sapiens) (UniProt P54764); conditions: at 10 µM
[12] = biological target: Ephrin type-A receptor 5 (Homo sapiens) (UniProt P54756); conditions: at 1 µM
[13] = biological target: Ephrin type-A receptor 5 (Homo sapiens) (UniProt P54756); conditions: at 10 µM
[14] = biological target: Ephrin type-A receptor 7 (Homo sapiens) (UniProt Q15375); conditions: at 1 µM
[15] = biological target: Ephrin type-A receptor 7 (Homo sapiens) (UniProt Q15375); conditions: at 10 µM
[16] = biological target: T5, Ephrin type-A receptor 8 (Homo sapiens) (UniProt P29322); conditions: at 1 µM
T5 sequence (whole entry): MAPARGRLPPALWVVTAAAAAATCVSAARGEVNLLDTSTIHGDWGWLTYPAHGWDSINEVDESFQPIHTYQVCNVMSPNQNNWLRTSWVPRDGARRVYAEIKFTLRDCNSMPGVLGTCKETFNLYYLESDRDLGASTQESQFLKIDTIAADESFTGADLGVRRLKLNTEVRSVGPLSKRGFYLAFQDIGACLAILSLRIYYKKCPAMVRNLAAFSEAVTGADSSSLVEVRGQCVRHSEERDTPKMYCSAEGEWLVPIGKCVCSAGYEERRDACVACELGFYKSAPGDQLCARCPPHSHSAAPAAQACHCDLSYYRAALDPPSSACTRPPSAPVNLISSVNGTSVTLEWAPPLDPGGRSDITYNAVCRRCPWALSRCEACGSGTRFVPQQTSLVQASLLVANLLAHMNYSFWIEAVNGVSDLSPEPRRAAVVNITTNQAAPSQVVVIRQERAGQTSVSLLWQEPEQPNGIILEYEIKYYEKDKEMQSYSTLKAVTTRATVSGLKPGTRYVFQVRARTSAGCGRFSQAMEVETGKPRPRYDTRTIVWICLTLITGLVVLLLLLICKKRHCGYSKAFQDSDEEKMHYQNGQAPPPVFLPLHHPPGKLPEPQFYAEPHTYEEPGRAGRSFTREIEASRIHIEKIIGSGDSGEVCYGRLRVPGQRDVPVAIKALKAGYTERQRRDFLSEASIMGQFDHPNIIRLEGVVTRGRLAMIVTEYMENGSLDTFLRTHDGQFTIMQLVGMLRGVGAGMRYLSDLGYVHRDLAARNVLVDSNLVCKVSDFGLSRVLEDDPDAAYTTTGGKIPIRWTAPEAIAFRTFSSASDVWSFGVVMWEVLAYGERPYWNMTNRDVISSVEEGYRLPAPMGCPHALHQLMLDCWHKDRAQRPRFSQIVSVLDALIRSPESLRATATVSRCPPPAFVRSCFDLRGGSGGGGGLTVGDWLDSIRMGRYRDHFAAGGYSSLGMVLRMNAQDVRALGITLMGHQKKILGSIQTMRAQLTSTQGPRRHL

[17] = biological target: T5, Ephrin type-A receptor 8 (Homo sapiens); conditions: at 10 µM
[18] = biological target: T6, Ephrin type-B receptor 1 (Homo sapiens) (UniProt P54762); conditions: at 1 µM
T6 sequence (whole entry): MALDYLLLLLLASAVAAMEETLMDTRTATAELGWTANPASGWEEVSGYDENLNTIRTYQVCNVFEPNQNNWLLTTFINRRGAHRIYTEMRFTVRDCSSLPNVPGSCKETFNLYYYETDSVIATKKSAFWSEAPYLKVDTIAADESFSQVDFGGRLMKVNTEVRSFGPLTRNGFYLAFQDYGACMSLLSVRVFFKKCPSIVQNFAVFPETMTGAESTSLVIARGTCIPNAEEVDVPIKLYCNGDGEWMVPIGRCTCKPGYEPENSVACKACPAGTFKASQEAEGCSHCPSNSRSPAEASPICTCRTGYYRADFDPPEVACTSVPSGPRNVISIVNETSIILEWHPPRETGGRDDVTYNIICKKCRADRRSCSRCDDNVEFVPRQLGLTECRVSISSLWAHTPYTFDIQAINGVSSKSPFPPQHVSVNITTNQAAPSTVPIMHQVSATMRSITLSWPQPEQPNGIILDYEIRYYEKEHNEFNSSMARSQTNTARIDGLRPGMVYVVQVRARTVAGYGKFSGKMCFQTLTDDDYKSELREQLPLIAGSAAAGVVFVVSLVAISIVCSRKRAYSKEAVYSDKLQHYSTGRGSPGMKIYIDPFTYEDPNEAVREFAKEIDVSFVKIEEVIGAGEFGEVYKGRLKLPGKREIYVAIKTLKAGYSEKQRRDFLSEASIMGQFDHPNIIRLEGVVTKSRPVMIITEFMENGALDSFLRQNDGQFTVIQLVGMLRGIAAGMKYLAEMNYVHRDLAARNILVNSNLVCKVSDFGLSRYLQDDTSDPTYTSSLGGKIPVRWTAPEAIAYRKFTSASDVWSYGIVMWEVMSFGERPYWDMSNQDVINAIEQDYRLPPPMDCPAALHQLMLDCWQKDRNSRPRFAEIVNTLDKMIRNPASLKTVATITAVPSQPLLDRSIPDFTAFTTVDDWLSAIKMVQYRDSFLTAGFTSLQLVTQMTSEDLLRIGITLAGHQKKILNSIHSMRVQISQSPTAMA

Ephrin type-A receptor 2 (Homo sapiens), sequence (P29317 whole entry): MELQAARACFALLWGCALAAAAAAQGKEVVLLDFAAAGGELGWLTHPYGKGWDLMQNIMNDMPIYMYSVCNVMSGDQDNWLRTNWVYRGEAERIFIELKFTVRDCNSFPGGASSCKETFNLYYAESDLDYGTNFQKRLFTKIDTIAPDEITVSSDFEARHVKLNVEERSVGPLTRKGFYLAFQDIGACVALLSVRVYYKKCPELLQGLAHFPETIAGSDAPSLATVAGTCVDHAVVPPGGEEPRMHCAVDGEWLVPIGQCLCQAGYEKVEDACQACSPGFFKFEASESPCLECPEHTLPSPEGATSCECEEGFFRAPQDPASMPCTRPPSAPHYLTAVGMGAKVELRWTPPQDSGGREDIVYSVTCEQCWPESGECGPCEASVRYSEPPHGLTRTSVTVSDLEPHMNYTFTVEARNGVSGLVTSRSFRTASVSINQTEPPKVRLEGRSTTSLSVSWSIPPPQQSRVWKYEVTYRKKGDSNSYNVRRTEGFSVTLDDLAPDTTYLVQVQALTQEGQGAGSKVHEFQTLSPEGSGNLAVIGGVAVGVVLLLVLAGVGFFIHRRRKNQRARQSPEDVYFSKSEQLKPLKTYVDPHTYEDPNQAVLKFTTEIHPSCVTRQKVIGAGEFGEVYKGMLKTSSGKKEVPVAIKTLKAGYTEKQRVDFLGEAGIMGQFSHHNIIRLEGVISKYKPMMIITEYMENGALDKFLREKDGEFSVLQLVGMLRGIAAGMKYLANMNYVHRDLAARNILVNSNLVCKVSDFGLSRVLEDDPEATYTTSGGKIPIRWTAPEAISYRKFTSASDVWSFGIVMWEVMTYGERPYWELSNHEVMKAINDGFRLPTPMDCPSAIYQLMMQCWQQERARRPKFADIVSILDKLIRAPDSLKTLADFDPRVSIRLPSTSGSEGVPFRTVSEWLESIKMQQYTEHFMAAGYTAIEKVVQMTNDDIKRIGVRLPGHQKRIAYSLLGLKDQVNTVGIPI
Ephrin type-A receptor 4 (Homo sapiens), sequence (P54764 whole entry): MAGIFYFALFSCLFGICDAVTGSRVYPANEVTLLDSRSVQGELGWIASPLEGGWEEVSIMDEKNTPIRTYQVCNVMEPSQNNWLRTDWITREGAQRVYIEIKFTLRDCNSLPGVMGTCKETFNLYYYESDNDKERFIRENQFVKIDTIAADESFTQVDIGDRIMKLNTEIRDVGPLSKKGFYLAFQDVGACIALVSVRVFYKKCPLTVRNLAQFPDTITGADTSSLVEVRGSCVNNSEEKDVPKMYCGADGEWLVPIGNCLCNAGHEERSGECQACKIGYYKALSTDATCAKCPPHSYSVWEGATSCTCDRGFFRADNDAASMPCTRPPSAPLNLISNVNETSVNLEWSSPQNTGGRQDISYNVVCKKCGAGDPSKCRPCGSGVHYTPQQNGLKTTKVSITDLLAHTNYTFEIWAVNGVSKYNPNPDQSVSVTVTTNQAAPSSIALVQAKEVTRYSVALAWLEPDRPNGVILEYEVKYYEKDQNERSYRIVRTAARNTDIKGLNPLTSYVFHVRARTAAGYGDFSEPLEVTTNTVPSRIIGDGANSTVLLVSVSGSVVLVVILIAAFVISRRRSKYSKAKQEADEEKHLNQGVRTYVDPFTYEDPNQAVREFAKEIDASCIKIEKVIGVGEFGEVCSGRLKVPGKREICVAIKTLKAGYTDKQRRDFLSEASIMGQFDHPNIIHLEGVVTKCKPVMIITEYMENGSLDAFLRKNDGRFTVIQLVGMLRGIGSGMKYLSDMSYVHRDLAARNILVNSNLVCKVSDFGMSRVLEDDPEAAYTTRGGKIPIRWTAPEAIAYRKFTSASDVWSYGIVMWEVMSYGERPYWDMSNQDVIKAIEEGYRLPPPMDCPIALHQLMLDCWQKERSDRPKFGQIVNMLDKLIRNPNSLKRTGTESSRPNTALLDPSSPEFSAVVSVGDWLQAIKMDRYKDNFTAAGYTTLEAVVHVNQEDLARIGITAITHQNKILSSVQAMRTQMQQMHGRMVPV
Ephrin type-A receptor 5 (Homo sapiens), sequence (P54756 whole entry): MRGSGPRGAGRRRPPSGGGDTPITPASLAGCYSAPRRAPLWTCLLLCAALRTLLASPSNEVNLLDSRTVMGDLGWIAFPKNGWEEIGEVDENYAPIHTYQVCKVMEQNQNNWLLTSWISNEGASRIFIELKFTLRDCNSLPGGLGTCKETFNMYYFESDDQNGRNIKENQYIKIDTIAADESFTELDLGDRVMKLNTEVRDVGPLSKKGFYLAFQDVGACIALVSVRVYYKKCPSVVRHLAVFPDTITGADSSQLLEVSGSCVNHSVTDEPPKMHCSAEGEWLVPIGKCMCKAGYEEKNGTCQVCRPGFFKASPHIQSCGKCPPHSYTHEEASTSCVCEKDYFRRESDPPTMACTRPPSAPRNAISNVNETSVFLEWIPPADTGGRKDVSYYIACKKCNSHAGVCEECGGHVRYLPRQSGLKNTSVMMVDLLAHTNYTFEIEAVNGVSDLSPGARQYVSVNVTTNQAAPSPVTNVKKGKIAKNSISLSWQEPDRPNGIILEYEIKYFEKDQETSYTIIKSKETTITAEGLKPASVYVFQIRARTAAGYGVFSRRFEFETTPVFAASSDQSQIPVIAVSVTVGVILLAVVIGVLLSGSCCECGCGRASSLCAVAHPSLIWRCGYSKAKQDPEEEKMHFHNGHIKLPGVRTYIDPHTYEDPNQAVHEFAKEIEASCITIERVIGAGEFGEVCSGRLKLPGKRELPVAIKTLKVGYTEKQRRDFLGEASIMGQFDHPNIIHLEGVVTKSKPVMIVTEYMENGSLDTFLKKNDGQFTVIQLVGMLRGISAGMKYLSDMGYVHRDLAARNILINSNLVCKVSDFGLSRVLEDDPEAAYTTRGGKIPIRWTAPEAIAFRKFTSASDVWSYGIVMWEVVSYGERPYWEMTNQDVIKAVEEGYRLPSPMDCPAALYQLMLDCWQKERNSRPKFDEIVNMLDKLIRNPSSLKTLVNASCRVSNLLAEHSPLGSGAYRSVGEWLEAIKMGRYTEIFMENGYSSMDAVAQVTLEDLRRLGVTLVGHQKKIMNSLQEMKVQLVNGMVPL
Ephrin type-A receptor 7 (Homo sapiens), sequence (Q15375 28-998 limits assumed): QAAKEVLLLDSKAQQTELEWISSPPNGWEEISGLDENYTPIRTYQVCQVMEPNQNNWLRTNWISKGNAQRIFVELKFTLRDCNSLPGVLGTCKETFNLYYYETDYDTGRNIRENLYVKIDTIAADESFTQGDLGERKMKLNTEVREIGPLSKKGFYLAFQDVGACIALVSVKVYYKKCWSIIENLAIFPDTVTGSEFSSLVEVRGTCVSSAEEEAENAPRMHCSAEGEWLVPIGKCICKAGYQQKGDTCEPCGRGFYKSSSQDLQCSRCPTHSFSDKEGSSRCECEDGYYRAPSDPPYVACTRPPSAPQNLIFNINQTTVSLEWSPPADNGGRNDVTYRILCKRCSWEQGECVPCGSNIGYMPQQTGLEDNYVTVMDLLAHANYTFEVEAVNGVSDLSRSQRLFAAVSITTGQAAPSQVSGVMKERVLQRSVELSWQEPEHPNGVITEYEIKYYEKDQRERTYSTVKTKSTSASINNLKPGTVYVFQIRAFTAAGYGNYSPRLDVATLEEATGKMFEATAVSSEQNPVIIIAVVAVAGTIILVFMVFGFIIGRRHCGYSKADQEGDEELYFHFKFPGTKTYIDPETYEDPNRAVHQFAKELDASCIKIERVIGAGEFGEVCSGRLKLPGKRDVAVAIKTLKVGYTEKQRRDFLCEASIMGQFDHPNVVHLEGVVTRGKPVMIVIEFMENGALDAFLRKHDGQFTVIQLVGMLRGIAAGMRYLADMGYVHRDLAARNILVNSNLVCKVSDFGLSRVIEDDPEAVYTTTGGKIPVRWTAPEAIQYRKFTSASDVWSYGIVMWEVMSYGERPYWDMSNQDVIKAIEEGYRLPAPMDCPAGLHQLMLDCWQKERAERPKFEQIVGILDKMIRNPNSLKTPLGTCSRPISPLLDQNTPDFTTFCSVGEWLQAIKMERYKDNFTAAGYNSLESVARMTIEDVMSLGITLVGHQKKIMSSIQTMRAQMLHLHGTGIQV

Row | Structure (SMILES) | residual activity [1] | residual activity [2] | residual activity [3] | residual activity [4] | residual activity [5] | residual activity [6] | residual activity [7] | residual activity [8] | residual activity [9] | residual activity [10] | residual activity [11] | residual activity [12] | residual activity [13] | residual activity [14] | residual activity [15] | residual activity [16] | residual activity [17] | residual activity [18]
1 | Nc1n[nH]c2nnc(-c3c(-c4ccccc4)nn4ccccc34)cc12 | 117% | 94% | 88% | 96% | 66% | 91% | 95% | 94% | 93% | 104% | 100% | 91% | 94% | 91% | 83% | 91% | 80% | 98%
2 | O=C1Nc2ccccc2/C1=C1/Nc2ccccc2/C1=N\OCCC(O)CO (centres undefined) | 3% | 70% | 52% | 43% | 42% | 54% | 14% | 41% | 6% |  |  | 59% | 23% | 58% | 10% | 72% | 32% | 56%
3 | Nc1nc(Nc2ccc(S(N)(=O)=O)cc2)nn1C(=S)Nc1c(F)cccc1F | 4% | 49% | -1% | 1% | 3% | 13% | -2% | 65% | 23% | 97% | 86% | 59% | 11% | 3% | -2% | 76% | 24% | 1%
4 | CO[C@H]1[C@@H](OC)C[C@H](C)[C@@H](OC)C2=CC(=O)C=C(NC(=O)/C(C)=C/C=C/[C@H](OC)[C@@H](OC(N)=O)/C(C)=C/[C@@H]1C)C2=O | 88% | 95% | 101% | 94% | 102% | 105% | 113% | 101% | 85% | 110% | 112% | 107% | 95% | 95% | 96% | 96% | 105% | 109%
5 | Cc1cc2ncc(-c3ccccc3)nc2cc1C | 95% | 85% | 105% | 96% | 105% | 109% | 97% | 103% | 92% |  |  |  |  | 99% | 93% | 97% | 98% | 106%

From ChEMBL document CHEMBL2218924, “A broad activity screen in support of a chemogenomic map for kinase signalling research and drug discovery” (Biochem J, 2013)
